According to PubChem BioAssay (NCI):
Compounds without any hit were thinned out: in the full panel of roughly 79,000, 15% have a hit. A number with no mark means an inactive call. Calls of active or inactive are those of the source. No stated cut-off is given here; in the data, active means growth inhibition above about 70%; inactive means the rest.

What was measured:
[1] = NCI Yeast Anticancer Drug Screen. Data for the rad50 strain (AID 155);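 further: 0% = growth of vehicle-only cultures of the same strain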; conditions: S. cerevisiae rad50 strain growth inhibition; at 50.0 µM; hits give high values
In short: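 Inhibition values express reduced yeast growth in compound-treated cultures relative to vehicle-treated controls.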

[2] = NCI Yeast Anticancer Drug Screen. Data for the mec2-1 strain (AID 157); conditions: S. cerevisiae mec2-1 strain, at 50.0 µM, hits give high values
In short: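 Each compound was tested on mec2-1 yeast, a strain altered in DNA damage repair or cell cycle control. Growth inhibition is reported relative to vehicle.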

[3] = NCI Yeast Anticancer Drug Screen. Data for the sgs1 mgt1 strain (AID 161);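 further: 0% = growth of cultures given vehicle only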; conditions: S. cerevisiae sgs1 mgt1 strain, at 50.0 µM, hits give high values
In short: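 Genetically altered yeast, compound exposure, growth inhibition relative to vehicle.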

[4] = NCI Yeast Anticancer Drug Screen. Data for the cln2 rad14 strain (AID 165);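 further: 0% = growth equal to vehicle treated cultures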; conditions: S. cerevisiae cln2 rad14 strain, at 50.0 µM, hits give high values
In short: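 Test compounds were added to cln2 rad14 yeast cultures; inhibition of growth was then determined by comparison with vehicle treatment.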

[5] = NCI Yeast Anticancer Drug Screen. Data for the bub3 strain (AID 167); conditions: S. cerevisiae bub3 mutant strain, at 50.0 µM, hits give high values
In short: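 Steps: expose the mutant yeast strain to compound; grow alongside vehicle-treated cultures; measure growth; express inhibition against the vehicle cultures.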

[6] = NCI Yeast Anticancer Drug Screen. Data for the mlh1 rad18 strain (AID 175); conditions: S. cerevisiae mlh1 rad18 strain growth inhibition; at 50.0 µM; hits give high values
In short: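 Inhibition values reflect reduced growth of mutant yeast versus vehicle-treated controls following compound exposure; the mutations affect DNA damage repair.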

SMILES	growth inhibition [1]	growth inhibition [2]	growth inhibition [3]	growth inhibition [4]	growth inhibition [5]	growth inhibition [6]
O=C1/C(=C/c2ccc(Cl)cc2)CCC1CNc1ccc(Cl)cc1 (configuration not stated)	17.1%	0.25%	-15.6%	-2.8%	-16.2%	-43.1%
O=C(CCCC(=O)N/N=C/c1ccc(I)cc1)N/N=C\c1ccc(I)cc1	29.9%	9%	25.2%	25.1%	-1.05%	17.7%
CCNC(=O)Nc1nc2ccccc2s1	-27.8%	-13%	1.75%	-90.7%	-23.8%	-21.4%
O=C(O)CCC(=O)Oc1ccccc1	-17.6%	11.2%	13.2%	31.6%	9.6%	44.5%
O=C(CC(=O)c1ccccc1)Nc1ccc(-c2nc3ccccc3c(=O)[nH]2)cc1	20.1%	10.5%	19.9%	1.9%	19.6%	27.7%
Cc1cc(C)c(CCC(=O)O)c(C)c1	6.95%	4.8%	-0.3%	6.6%	-7.1%	-1.25%
Nc1nc(-c2ccccc2)c(N=Nc2ccc([N+](=O)[O-])cc2Cl)s1	-4.7%	2.55%	4.4%	-13.1%	-11.5%	3.6%
C=CCCCCCCCCC(=O)N(CC#N)CC(C)C	79.1% (active)	82% (active)	91.5% (active)	76% (active)	87.2% (active)	91.5% (active)
CCOC(=O)c1cc(-c2ccc(OC)c(OC)c2)c[nH]1	14.6%	-2.3%	40.2%	12.6%	23.1%	28%
CC(C)(C)CC(C)(C)c1ccc(OCCOc2ccc([N+](=O)[O-])cc2N)cc1	56.5%	11.1%	41.6%	4%	4.9%	26.1%
Cn1c(=O)nc(N)n(NC(=O)CCl)c1=O	30.6%	10.3%	23.6%	9.9%	-6.6%	15.4%
O=[N+]([O-])c1ccc2c(c1)Cc1cc(N(CBr)CBr)ccc1-2	6.35%	5.8%	-1.4%	-21.7%	-7.55%	18.9%
O=c1cc(O)n2ncnc2[nH]1	-4.3%	-23.6%	-21.8%	3.05%	-12.6%	9%
CC(C)NC(=O)c1ccccc1S(=O)c1ccccc1C(=O)NC(C)C	-16.4%	3.45%	8.15%	11.3%	5.05%	7.25%
COC(=O)CCCCCN1C(=O)c2cccc([N+](=O)[O-])c2C1=O	20.6%	7.2%	15.6%	20.9%	15.2%	20.6%
Cc1cc2c(c(C(C)(C)C)c1)OC(=O)/C2=C1/C(=O)Oc2c1cc(C)cc2C(C)(C)C	8.3%	-8%	-9.25%	0.85%	2.3%	-12.8%
O=c1[nH]c2nc[nH]c(=O)c2[nH]1	0.25%	-7.6%	5.1%	-11.8%	-6.05%	6.05%
Cc1cc(N2CCCCC2)nc2ccccc12	4.95%	-4.4%	-18.6%	-3.9%	-1.85%	9.25%
O=C(O)c1ccccc1Cc1c[nH]c2ccccc12	-37.3%	4.95%	-0.8%	-15.3%	41.3%	-5.05%

SMILES	growth inhibition [1]	growth inhibition [2]	growth inhibition [3]	growth inhibition [4]	growth inhibition [5]	growth inhibition [6]
O=C1C(OCc2ccccc2)=C(c2ccccc2)C(=O)N1c1ccccc1	-1.75%	-13.2%	2.2%	24.8%	-11.6%	-9.75%
CN1C(C(=O)O)CCC1C(=O)O (configuration not stated)	-1.2%	7.6%	6.55%	-31.8%	-0.4%	2%
CC1(C)OCC2(CO1)CSCCCSCC1(COC(C)(C)OC1)CSCCCSC2	-5.65%	-12.9%	-8.75%	-11.8%	-25.5%	-3.8%
O=c1cc(-c2ccccc2)c2ccc(O)cc2o1	-11.8%	1.45%	20.4%	3%	2%	-1.2%
O=C(NO)/C(CC(=O)c1ccccc1O)=N\O	-5.4%	-21.6%	-11.2%	-2.05%	-4.15%	-7.75%
CCCCCCCCCCCCC(O)C(=O)O (configuration not stated)	12.3%	-17.9%	10.2%	12.8%	35.7%	-39.7%
c1ccc2c(c1)C1OC2c2ccccc21	-30.2%	-20.3%	-26.4%	-26.3%	-0.4%	-1.25%
Cc1cccc(C(=O)NC(C)C)c1	-7.75%	-40%	-5.9%	15.8%	-4.95%	-19.6%
CC1=CC(=O)N2[C@H](OC[C@@H]2C(C)C)O1	6.4%	-2.35%	2.15%	14.7%	-20.2%	9.5%
COC(=O)C(CC(=O)c1cc2c(cc1I)OCO2)Cc1cc(OC)c(OC)c(OC)c1I (configuration not stated)	-22.9%	-28.8%	-29.8%	-1.65%	-2.45%	-24.9%
Cc1ccc2c(c1)c1ccc3c(c1n2C)C(=O)C=CC3=O	3.25%	30.7%	74.8% (active)	2.55%	62.6%	74% (active)
CN1/C(=C\N=O)C(C)(C)N(O)C1(C)C	16.6%	-13.9%	2.55%	17.2%	5.85%	-85.7%
S=c1nn[nH]n1-c1cccc2ccccc12	4.7%	1.9%	-4.65%	2.6%	-10.8%	-3.8%
Cc1ccc(NC(=O)NC23CC4CC(CC(F)(C4)C2)C3)cc1	20.1%	4.45%	-34%	0.25%	-3.65%	-12.3%
CC(=O)OC1CCCN(C)C1 (configuration not stated)	-3.2%	5.5%	4.6%	-7.9%	8.75%	-7.8%
CC1CCOCCCOC(=O)CCOCCC(=O)OCCCOCCCOC(=O)CCOCCC(=O)O1 (configuration not stated)	0.7%	2.4%	5%	15.9%	-5.95%	-4.45%
N#Cc1ccc(NN=NCCCCCl)cc1	8.85%	-8.3%	14.8%	3.05%	-6.7%	2.6%
CNS(=O)(=O)c1c(C)cccc1CC(=O)c1ccccc1	-4.3%	0.65%	12.2%	-12.8%	14.8%	-8.2%
